Results: the supplement of paper PMC10849652
The full data set covers some 8,800 targets. This sample favours those with a hit. About 0.5% of all pairs of compound and target were hits. A number with no mark means an inactive call.

Tests used:
Assay in all cases: log2 fold change, soluble protein after heating vs DMSO (PISA); higher = thermal stabilisation; K562 lysate, 10 uM; active = over 0.2 and 3.5 SD of the protein, either way, in both replicates (recomputed)
lapatinib = compound: CS(=O)(=O)CCNCc1ccc(-c2ccc3ncnc(Nc4ccc(OCc5cccc(F)c5)c(Cl)c4)c3c2)o1 [lapatinib]
How it was run: (§1)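 A 30 min treatment with 10 μM compound was applied to crude K562 extract at 1 mg/mL protein in PBS pH 7.4 with 1 mM MgCl2. Heating for 3 min spanned 48°C-58°C, after which aliquots were pooled, adjusted to 0.5% NP-40 at 4°C and spun at 21,000xg for 90 min. TMTpro 16plex LC-MS/MS of the supernatant, with channel sums equalised, gave values recorded as log-two fold change in thermal stability against solvent controls, from duplicates.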

pictilisib = compound: CS(=O)(=O)N1CCN(Cc2cc3nc(-c4cccc5[nH]ncc45)nc(N4CCOCC4)c3s2)CC1 [pictilisib]
How it was run: as §1

crizotinib = compound: C[C@@H](Oc1cc(-c2cnn(C3CCNCC3)c2)cnc1N)c1c(Cl)ccc(F)c1Cl [crizotinib]
How it was run: as §1

[1] = compound: C[C@H](C1=CC=C(C=C1)C(=O)NC2=C3C=CNC3=NC=C2)N
How it was run: as §1

duvelisib = compound: C[C@H](Nc1ncnc2nc[nH]c12)c1cc2cccc(Cl)c2c(=O)n1-c1ccccc1 [duvelisib]
How it was run: as §1

gandotinib = compound: Cc1cc(Nc2cc(CN3CCOCC3)c3nc(C)c(Cc4ccc(Cl)cc4F)n3n2)n[nH]1 [gandotinib]
How it was run: as §1

tozasertib = compound: Cc1cc(Nc2cc(N3CCN(C)CC3)nc(Sc3ccc(NC(=O)C4CC4)cc3)n2)n[nH]1 [tozasertib]
How it was run: as §1

doramapimod = compound: Cc1ccc(-n2nc(C(C)(C)C)cc2NC(=O)Nc2ccc(OCCN3CCOCC3)c3ccccc23)cc1 [doramapimod]
How it was run: as §1

bafetinib = compound: Cc1ccc(NC(=O)c2ccc(CN3CC[C@H](N(C)C)C3)c(C(F)(F)F)c2)cc1Nc1nccc(-c2cncnc2)n1 [bafetinib]
How it was run: as §1

[2] = compound: Cc1cccc(CC(=O)N2CCc3c2ccc(-c2cn(C)c4ncnc(N)c24)c3F)n1
How it was run: as §1

## NFIC (UniProt P08651)
lapatinib
  log2 fold change: -0.004
pictilisib
  log2 fold change: 0.109
crizotinib
  log2 fold change: 0.007
[1]
  log2 fold change: -0.361
duvelisib
  log2 fold change: -0.002
gandotinib
  log2 fold change: 0.237
tozasertib
  log2 fold change: 0.035
doramapimod
  log2 fold change: 0.139
bafetinib
  log2 fold change: -0.038
[2]
  log2 fold change: 0.003

## NFATC2 (UniProt Q13469)
Chain of UniProt Q13469 (Q13469 whole entry, looked up): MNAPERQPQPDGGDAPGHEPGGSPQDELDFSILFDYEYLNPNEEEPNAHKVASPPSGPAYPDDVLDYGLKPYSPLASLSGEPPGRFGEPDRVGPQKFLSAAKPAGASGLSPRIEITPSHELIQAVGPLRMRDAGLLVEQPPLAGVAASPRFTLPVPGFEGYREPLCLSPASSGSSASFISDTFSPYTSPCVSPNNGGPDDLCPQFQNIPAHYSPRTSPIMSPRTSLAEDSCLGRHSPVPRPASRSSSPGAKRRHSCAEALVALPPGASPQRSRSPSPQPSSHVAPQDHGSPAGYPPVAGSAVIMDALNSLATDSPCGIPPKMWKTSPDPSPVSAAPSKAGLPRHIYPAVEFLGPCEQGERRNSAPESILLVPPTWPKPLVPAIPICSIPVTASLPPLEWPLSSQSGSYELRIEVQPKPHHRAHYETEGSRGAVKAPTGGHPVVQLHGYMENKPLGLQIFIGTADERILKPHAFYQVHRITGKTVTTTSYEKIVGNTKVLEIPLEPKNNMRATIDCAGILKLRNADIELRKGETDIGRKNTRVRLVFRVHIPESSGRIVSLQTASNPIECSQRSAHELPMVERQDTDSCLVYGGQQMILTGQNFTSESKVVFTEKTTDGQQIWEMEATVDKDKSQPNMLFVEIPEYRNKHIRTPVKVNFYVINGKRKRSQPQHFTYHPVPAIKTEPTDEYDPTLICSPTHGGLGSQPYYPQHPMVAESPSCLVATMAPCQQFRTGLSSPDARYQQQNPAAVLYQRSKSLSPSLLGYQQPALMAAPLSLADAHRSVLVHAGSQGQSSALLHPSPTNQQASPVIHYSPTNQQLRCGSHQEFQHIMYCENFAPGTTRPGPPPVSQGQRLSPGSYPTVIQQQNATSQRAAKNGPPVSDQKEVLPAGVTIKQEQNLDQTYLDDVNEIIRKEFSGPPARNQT
lapatinib
  log2 fold change: -0.003
pictilisib
  log2 fold change: 0.03
crizotinib
  log2 fold change: -0.021
[1]
  log2 fold change: 0.085
duvelisib
  log2 fold change: -0.017
gandotinib
  log2 fold change: 0.133
tozasertib
  log2 fold change: 0
doramapimod
  log2 fold change: 0.059
bafetinib
  log2 fold change: -0.02
[2]
  log2 fold change: 0.117

## NOSIP (UniProt Q9Y314)
Chain of UniProt Q9Y314 (Q9Y314 whole entry, looked up): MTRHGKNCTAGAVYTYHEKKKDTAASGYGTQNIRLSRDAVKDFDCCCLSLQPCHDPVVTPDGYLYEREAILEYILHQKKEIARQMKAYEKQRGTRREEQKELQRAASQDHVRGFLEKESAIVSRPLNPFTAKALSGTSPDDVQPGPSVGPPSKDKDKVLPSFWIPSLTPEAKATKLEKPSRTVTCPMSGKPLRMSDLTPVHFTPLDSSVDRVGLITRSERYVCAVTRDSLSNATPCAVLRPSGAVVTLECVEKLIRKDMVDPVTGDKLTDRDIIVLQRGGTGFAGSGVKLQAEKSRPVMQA
lapatinib
  log2 fold change: -0.03
pictilisib
  log2 fold change: -0.042
crizotinib
  log2 fold change: -0.026
[1]
  log2 fold change: 0.02
duvelisib
  log2 fold change: -0.004
gandotinib
  log2 fold change: 0.017
tozasertib
  log2 fold change: -0.053
doramapimod
  log2 fold change: 0.013
bafetinib
  log2 fold change: -0.003
[2]
  log2 fold change: 0.038

## MSI2 (UniProt Q96DH6)
Chain of UniProt Q96DH6 (Q96DH6 whole entry, looked up): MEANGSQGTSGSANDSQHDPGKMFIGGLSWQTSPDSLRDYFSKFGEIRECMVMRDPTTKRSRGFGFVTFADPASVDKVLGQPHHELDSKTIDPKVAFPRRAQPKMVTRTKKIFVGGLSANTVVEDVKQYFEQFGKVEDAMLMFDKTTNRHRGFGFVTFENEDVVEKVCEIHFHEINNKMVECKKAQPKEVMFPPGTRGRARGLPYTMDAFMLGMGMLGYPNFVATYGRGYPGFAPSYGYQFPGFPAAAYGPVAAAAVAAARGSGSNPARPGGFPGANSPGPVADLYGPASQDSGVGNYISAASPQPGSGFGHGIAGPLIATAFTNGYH
lapatinib
  log2 fold change: 0
pictilisib
  log2 fold change: -0.057
crizotinib
  log2 fold change: 0.036
[1]
  log2 fold change: 0.024
duvelisib
  log2 fold change: -0.052
gandotinib
  log2 fold change: -0.031
tozasertib
  log2 fold change: 0.01
doramapimod
  log2 fold change: -0.23 (active)
bafetinib
  log2 fold change: -0.066
[2]
  log2 fold change: 0.07

## NNT (UniProt Q13423)
Chain of UniProt Q13423 (Q13423 whole entry, looked up): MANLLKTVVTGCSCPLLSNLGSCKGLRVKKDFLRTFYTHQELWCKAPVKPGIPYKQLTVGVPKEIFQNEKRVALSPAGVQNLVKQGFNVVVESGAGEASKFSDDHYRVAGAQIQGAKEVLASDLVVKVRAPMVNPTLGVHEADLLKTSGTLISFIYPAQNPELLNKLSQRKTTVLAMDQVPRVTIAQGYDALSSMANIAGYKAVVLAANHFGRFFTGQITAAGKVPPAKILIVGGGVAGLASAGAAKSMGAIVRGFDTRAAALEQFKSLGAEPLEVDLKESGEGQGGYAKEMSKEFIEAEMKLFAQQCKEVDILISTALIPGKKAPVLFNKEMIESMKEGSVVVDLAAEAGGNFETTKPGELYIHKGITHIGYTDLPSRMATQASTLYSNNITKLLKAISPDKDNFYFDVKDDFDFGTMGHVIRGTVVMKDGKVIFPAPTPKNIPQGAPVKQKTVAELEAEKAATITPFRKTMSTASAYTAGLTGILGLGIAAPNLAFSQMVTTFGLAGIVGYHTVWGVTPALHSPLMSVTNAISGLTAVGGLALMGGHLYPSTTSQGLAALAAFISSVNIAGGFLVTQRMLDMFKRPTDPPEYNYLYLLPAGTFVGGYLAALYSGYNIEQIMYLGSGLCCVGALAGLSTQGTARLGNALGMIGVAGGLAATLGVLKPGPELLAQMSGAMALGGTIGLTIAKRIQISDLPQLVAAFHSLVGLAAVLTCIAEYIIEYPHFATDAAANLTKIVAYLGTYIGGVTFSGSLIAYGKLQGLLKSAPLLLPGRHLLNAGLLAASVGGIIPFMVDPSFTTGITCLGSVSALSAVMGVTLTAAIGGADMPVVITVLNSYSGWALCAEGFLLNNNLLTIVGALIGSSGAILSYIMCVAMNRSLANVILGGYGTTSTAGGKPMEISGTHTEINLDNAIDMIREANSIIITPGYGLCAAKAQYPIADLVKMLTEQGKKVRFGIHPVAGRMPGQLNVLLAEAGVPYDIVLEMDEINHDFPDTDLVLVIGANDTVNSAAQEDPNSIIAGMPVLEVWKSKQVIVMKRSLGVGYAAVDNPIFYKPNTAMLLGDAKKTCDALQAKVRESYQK
lapatinib
  log2 fold change: -0.047
pictilisib
  log2 fold change: -0.046
crizotinib
  log2 fold change: 0.03
[1]
  log2 fold change: 0.013
duvelisib
  log2 fold change: 0.039
gandotinib
  log2 fold change: -0.445 (active)
tozasertib
  log2 fold change: -0.014
doramapimod
  log2 fold change: 0.011
bafetinib
  log2 fold change: -0.006
[2]
  log2 fold change: 0.003

## MSH6 (UniProt P52701)
lapatinib
  log2 fold change: -0.004
pictilisib
  log2 fold change: -0.005
crizotinib
  log2 fold change: -0.076
[1]
  log2 fold change: -0.003
duvelisib
  log2 fold change: 0.014
gandotinib
  log2 fold change: -0.087
tozasertib
  log2 fold change: 0.013
doramapimod
  log2 fold change: 0.037
bafetinib
  log2 fold change: -0.051
[2]
  log2 fold change: 0.022

## NADK2 (UniProt Q4G0N4)
Chain of UniProt Q4G0N4 (Q4G0N4 whole entry, looked up): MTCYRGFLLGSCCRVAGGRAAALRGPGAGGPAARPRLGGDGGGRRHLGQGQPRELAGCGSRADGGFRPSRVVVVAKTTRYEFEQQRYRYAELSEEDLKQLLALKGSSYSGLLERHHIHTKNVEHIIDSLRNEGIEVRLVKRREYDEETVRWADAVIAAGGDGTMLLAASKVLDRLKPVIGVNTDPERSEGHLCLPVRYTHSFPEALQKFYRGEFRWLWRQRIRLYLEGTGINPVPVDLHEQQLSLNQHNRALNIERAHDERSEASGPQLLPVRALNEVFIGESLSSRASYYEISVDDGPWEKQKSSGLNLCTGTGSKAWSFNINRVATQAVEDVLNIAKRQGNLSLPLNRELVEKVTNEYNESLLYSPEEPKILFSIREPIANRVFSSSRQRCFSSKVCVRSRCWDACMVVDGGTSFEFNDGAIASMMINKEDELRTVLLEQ
lapatinib
  log2 fold change: 0.02
pictilisib
  log2 fold change: -0.028
crizotinib
  log2 fold change: -0.005
[1]
  log2 fold change: -0.04
duvelisib
  log2 fold change: 0.03
gandotinib
  log2 fold change: 0.004
tozasertib
  log2 fold change: 0.012
doramapimod
  log2 fold change: -0.002
bafetinib
  log2 fold change: 0.01
[2]
  log2 fold change: 0.017

## NMRAL1 (UniProt Q9HBL8)
lapatinib
  log2 fold change: -0.003
pictilisib
  log2 fold change: 0.105
crizotinib
  log2 fold change: -0.017
[1]
  log2 fold change: 0.695 (active)
duvelisib
  log2 fold change: 0.08
gandotinib
  log2 fold change: -0.01
tozasertib
  log2 fold change: -0.051
doramapimod
  log2 fold change: 0.036
bafetinib
  log2 fold change: 0.005
[2]
  log2 fold change: 0.011

## ORC2 (UniProt Q13416)
Chain of UniProt Q13416 (Q13416 whole entry, looked up): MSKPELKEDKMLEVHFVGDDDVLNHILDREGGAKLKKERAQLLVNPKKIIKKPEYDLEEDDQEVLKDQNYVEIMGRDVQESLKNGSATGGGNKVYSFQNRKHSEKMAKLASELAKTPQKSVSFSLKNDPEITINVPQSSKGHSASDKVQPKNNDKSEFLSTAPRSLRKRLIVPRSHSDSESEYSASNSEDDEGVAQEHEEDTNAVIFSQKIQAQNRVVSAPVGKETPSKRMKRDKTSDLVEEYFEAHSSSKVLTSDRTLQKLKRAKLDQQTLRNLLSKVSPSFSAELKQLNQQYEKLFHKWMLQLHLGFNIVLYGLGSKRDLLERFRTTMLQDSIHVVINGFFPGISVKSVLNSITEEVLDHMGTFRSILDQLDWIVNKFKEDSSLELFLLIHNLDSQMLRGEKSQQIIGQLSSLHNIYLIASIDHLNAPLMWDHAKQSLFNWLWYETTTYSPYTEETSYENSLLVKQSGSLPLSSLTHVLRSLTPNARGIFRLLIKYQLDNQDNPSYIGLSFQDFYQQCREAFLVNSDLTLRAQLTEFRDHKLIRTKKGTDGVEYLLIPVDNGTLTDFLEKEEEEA
lapatinib
  log2 fold change: 0.016
pictilisib
  log2 fold change: -0.049
crizotinib
  log2 fold change: -0.074
[1]
  log2 fold change: 0.063
duvelisib
  log2 fold change: -0.068
gandotinib
  log2 fold change: -0.087
tozasertib
  log2 fold change: -0.017
doramapimod
  log2 fold change: -0.007
bafetinib
  log2 fold change: -0.034
[2]
  log2 fold change: 0.011

## MVB12A (UniProt Q96EY5)
lapatinib
  log2 fold change: 0.012
pictilisib
  log2 fold change: -0.027
crizotinib
  log2 fold change: -0.025
[1]
  log2 fold change: 0
duvelisib
  log2 fold change: -0.04
gandotinib
  log2 fold change: -0.031
tozasertib
  log2 fold change: -0.046
doramapimod
  log2 fold change: 0.012
bafetinib
  log2 fold change: -0.015
[2]
  log2 fold change: -0.031

## OSBPL6 isoform 5 (UniProt Q9BZF3)
Chain of UniProt Q9BZF3 (Q9BZF3 whole entry, looked up): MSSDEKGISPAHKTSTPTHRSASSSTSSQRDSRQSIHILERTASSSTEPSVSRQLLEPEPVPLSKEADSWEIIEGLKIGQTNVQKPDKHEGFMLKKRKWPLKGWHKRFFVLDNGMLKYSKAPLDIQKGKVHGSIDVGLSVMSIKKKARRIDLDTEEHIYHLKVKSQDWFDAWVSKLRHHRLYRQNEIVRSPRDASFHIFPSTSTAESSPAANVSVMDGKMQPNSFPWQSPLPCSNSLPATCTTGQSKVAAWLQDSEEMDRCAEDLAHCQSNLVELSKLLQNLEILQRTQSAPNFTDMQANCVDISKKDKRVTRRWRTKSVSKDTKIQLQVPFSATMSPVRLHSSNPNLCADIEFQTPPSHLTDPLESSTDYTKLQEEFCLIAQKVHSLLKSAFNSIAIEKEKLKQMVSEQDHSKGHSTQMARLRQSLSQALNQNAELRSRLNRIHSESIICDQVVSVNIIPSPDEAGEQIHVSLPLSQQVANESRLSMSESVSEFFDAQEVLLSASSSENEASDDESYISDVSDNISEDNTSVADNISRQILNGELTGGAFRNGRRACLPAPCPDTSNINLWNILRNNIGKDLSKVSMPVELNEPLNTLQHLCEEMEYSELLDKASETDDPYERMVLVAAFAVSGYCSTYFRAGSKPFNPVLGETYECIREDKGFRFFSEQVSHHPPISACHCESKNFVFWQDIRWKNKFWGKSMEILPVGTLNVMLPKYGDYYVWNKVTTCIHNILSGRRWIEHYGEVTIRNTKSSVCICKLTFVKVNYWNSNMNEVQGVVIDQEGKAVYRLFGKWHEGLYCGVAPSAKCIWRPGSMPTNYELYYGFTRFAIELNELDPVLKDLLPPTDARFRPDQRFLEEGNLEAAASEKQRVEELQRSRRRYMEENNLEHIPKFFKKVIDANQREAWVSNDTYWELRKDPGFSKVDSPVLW
lapatinib
  log2 fold change: 0.077
pictilisib
  log2 fold change: 0.008
crizotinib
  log2 fold change: 0.367 (active)
[1]
  log2 fold change: -0.003
duvelisib
  log2 fold change: -0.003
gandotinib
  log2 fold change: 0.033
tozasertib
  log2 fold change: 0.036
doramapimod
  log2 fold change: 0.005
bafetinib
  log2 fold change: 0.32
[2]
  log2 fold change: 0.004

## NDUFA4 (UniProt O00483)
Chain of UniProt O00483 (O00483 whole entry, looked up): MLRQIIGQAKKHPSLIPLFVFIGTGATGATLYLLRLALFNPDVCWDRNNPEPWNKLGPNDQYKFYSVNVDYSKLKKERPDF
lapatinib
  log2 fold change: 0.124
pictilisib
  log2 fold change: 0.017
crizotinib
  log2 fold change: 0.02
[1]
  log2 fold change: 0.009
duvelisib
  log2 fold change: 0.059
gandotinib
  log2 fold change: -0.294 (active)
tozasertib
  log2 fold change: -0.01
doramapimod
  log2 fold change: 0.02
bafetinib
  log2 fold change: 0
[2]
  log2 fold change: -0.026

## NAP1L5 (UniProt Q96NT1)
Chain of UniProt Q96NT1 (Q96NT1 whole entry, looked up): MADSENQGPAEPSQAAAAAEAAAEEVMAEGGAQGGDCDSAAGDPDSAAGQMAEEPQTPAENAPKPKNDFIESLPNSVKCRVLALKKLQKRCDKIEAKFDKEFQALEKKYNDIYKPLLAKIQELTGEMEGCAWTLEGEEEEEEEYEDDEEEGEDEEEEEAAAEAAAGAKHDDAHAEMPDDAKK
lapatinib
  log2 fold change: 0.079
pictilisib
  log2 fold change: 0.017
crizotinib
  log2 fold change: 0.094
[1]
  log2 fold change: 0.616 (active)
duvelisib
  log2 fold change: 0.099
gandotinib
  log2 fold change: -0.299
tozasertib
  log2 fold change: -0.016
doramapimod
  log2 fold change: -0.171
bafetinib
  log2 fold change: 0.076
[2]
  log2 fold change: -0.174

## MTA3 (UniProt Q9BTC8)
lapatinib
  log2 fold change: 0.006
pictilisib
  log2 fold change: 0.026
crizotinib
  log2 fold change: -0.058
[1]
  log2 fold change: -0.022
duvelisib
  log2 fold change: 0.001
gandotinib
  log2 fold change: -0.013
tozasertib
  log2 fold change: -0.008
doramapimod
  log2 fold change: 0.002
bafetinib
  log2 fold change: -0.048
[2]
  log2 fold change: 0.051
